# Results reported in PubChem BioAssay AID1259422 (The Scripps Research Institute Molecular Screening Center, 2018).
# Screen size: about 640,000 compounds; about 9,300 (1.5%) were called active. This is one part of a sample in which actives are shown more often than they occur. Unmarked numbers belong to inactive results. Cut-off read from the data, not from the text of the source: active = inhibition above about 32%; inactive = the rest.
# Assay: TEAD-YAP interaction inhibition, primary screen, TEAD-YAP interaction inhibitor project, luminescence, HEK-TIYL cells (AID 1259422);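 note: 0% = median of test compound wells and 100% = reference inhibitor wells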
# Settings: TEAD-Gal4/YAP UAS-luciferase luminescence, at 9.12 µM, hits give high values
row,SMILES,inhibition
1,CCc1ccc2oc(-c3ccc(NC(=O)c4ccccc4[N+](=O)[O-])cc3)nc2c1,-50.9%
2,CC1(C)CC(=O)c2cc3c(N)c(C(=O)Nc4ccccc4Cl)sc3nc2C1,-21.4%
3,COc1ccccc1Nc1cc(C)nc2ccc(Cl)cc12,4.34%
4,COC1CCN(c2nc(CN3CCCC3c3nccs3)nc3ccc(Cl)cc23)CC1 (stereo not given),42.9% (active)
5,COc1cccc(CNC(=O)c2[nH]c3cc(-c4cn[nH]c4)ccc3c2CN(C)Cc2ccccc2)c1,-12.2%
6,O=C(N/N=C/c1ccccc1Cl)C(=O)N/N=C/c1ccccc1Cl,9.07%
7,COc1ccc(/C=N/NC(=O)COc2ccc(Cl)cc2Br)cc1OC,8.94%
8,Cc1ccc(NC(=O)CSC2=C(C#N)C(c3ccc(F)cc3)CC(=O)N2)cc1 (stereo not given),11.8%
9,COc1ccc(/C=C2/C(=N)N3C(=NC2=O)SN=C3S(=O)(=O)C(C)C)cc1OC,-1.31%
10,CC(NC(=O)C(C)(C)C)c1ccc(Br)cc1 (stereo not given),8.71%
11,CCOc1ccc(S(=O)(=O)Nc2cc(C)cc(C)c2)cc1,-1.15%
12,Cc1ccc(Nc2nc(-c3cccs3)cs2)cc1,64.2% (active)
13,Cc1ccc2c(c1)-c1c(cnn1CC(=O)NCCCN1CCCCCC1)CO2,4.66%
14,CCOC(=O)c1ccccc1NS(=O)(=O)c1ccc(OC)cc1,46.5% (active)
15,Ic1ccc2ncnc(NCCc3ccccc3)c2c1,32.8% (active)
16,CCOC(=O)c1ccc(S(=O)(=O)NNC(=O)CCN2C(C)CCCC2C)cc1 (stereo not given),4.62%
17,O=C(c1n[nH]c(=O)c2ccccc12)N1CCN(Cc2ccccc2)CC1,-7.02%
18,O=C(CCc1ccccc1)NCCn1ncc2c(N3CCN(c4ncccn4)CC3)ncnc21,-1.06%
19,COCCn1nnnc1CN(Cc1ccco1)CC1CCCO1 (stereo not given),-5.83%
20,COc1cc(C(=O)N/N=C/c2cccs2)cc(OC)c1OC,61.3% (active)

row,SMILES,inhibition
1,Cc1cccc(N2C(N)=C(C#N)C(c3ccc(F)cc3)C3=C2CC(C)(C)CC3=O)c1 (stereo not given),-0.79%
2,CCNCC(=O)Nc1ccc(NC(C)=O)cc1,5.37%
3,CC(=O)Nc1ccc(Nc2nc(Nc3ccc(-n4ccnc4)cc3)nc3c2ncn3-c2ccsc2)cc1,24.8%
4,CCC1CN(Cc2cn(CC)nc2C)Cc2cc(OC)ccc2O1 (stereo not given),4.73%
5,CCOC(=O)C1CCN(Cn2[nH]c3nc4ccccc4n3c2=S)CC1,-6.77%
6,O=C(Cc1ccccc1)Nc1c(C(=O)N2CCCCCC2)cnn1-c1ccccc1,-25.7%
7,Cc1ccc(CNS(=O)(=O)c2ccc(F)c(C(=O)Nc3cccc(Cl)c3)c2)cc1,-4.88%
8,Cc1cnc(CNc2cc(-c3cncc(-c4ccc(F)cc4)c3)nc(C)n2)cn1,33% (active)
9,O=C(NCCc1ccccc1)C1CCC(Cn2c(SCc3ccc(Cl)cc3)nc3ccccc3c2=O)CC1 (stereo not given),6.47%
10,O=C(CN1C(=O)[C@H]2CCCN2C(=O)c2ccccc21)NCc1ccccc1F,2.44%
11,Cc1ccc(NC(=O)c2ccc(C#N)cc2)c(C(=O)c2ccccc2)c1,4.87%
12,COc1ccc2c(c1)CC(C(=O)Nc1ccc(-c3cn[nH]c3)cc1OCc1ccccc1)CO2 (stereo not given),-15.1%
13,CC(Cc1ccco1)NC(=O)Nc1ccc2c(c1)OCO2 (stereo not given),-9.4%
14,O=C(N/N=C/c1ccc(O)c([N+](=O)[O-])c1)c1ccc2c(c1)OCO2,-20.5%
15,CC(=O)c1ccc(OC(=O)c2ccccc2Cl)cc1,7.46%
16,Cn1c(=O)n(Cc2ccc(F)cc2)c(=O)c2c1nc1oc(C(C)(C)C)cn12,-6.69%
17,CCS(=O)(=O)c1cc([N+](=O)[O-])c(Sc2ccccc2N)s1,75.8% (active)
18,O=C(N/N=C/c1cccc2ccccc12)C(=O)N/N=C/c1cccc2ccccc12,0.24%
19,Cc1cc(/C=C2/NC(=O)NC2=O)c(C)n1-c1ccc2ccccc2c1,7.98%
20,COc1ccc(/C=C2/C(=O)NN(c3cccc(Cl)c3)C2=O)cc1,5.26%

row,SMILES,inhibition
1,CC(=O)Nc1ccc(Nc2nc(Cl)nc3c2ncn3-c2ccsc2)cc1,33.8% (active)
2,CSc1sc(SC)c(CO)c1CO,-4.01%
3,O=C(Nc1nc(-c2ccc(F)cc2)cs1)c1ccc([N+](=O)[O-])cc1,6.37%
4,Cc1ccc(N=C2NC(=O)C(Cc3ccccc3Cl)S2)cc1 (stereo not given),33.1% (active)
5,COC(=O)c1c(NC(=O)C(C)N2C(=O)c3ccccc3C2=O)sc2c1CCCC2 (stereo not given),-8.49%
6,Clc1ccccc1Nc1nc(N2CCOCC2)c2ccccc2n1,0.09%
7,N#CCCNc1ncc(-c2ccc(Cl)cc2)cn1,-8.87%
8,O=C1C=C(Nc2ccc(O)cc2)c2ccccc2C1=O,93.2% (active)
9,COc1cc(-c2cnn3c(N4CCOCC4)ccnc23)cc(OC)c1OC,76.6% (active)
10,COc1ccc2occ(C(=O)c3ccc(N=C(C)N(C)C)cc3)c2c1,-23.4%
11,CCOC(=O)c1c(NC(=O)CN2CCCC2)sc(C)c1-c1ccccc1,4.43%
12,CCN(CC)S(=O)(=O)c1ccc2nc(NC(=O)CC(C)C)sc2c1,42.2% (active)
13,Fc1cccc(-c2nnc3ccc4cc(C(F)(F)F)ccc4n23)c1,-12.5%
14,COc1ccccc1-n1nc(C(=O)N2CCN(c3ccccc3)CC2)c2ccccc2c1=O,0.45%
15,O=C(C1CC=CCC1)N1CCn2cnnc2C1 (stereo not given),1.34%
16,CCOC(=O)c1c(-c2ccccc2)csc1NC(=O)CNCC(C)C,-3.7%
17,O=C(Nc1ccc(F)cc1)c1cc(-c2ccncc2)nc2ccccc12,-1.35%
18,CC(C)c1ccc(CN[C@H]2C[C@H]3C(=O)N[C@H]([C@H](C)O)C(=O)N3C2)cc1,1.15%
19,Nc1nc2nonc2nc1Nc1ccccc1,10.4%
20,C/C=C/c1ccc(Oc2ccc([N+](=O)[O-])c3cnccc23)c(OC)c1,-0.05%
